Experimental data from ChEMBL document CHEMBL1961873, “Compounds: GSK PKIS; Assays: Nanosyn kinase panel” (2012).

Experiments:
[1] = biological target: Dual specificity protein kinase CLK3 (Homo sapiens) (UniProt P49761); details: at 1 µM;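 note: each value is the mean inhibition of CLK3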
[2] = biological target: Dual specificity tyrosine-phosphorylation-regulated kinase 1A (Homo sapiens) (UniProt Q13627); details: at 0.1 µM
[3] = biological target: Dual specificity tyrosine-phosphorylation-regulated kinase 1A (Homo sapiens) (UniProt Q13627); details: at 1 µM
[4] = biological target: Dual specificity tyrosine-phosphorylation-regulated kinase 1B (Homo sapiens) (UniProt Q9Y463); details: at 0.1 µM
Sequence of Dual specificity tyrosine-phosphorylation-regulated kinase 1B (Homo sapiens) (Q9Y463 whole entry, looked up): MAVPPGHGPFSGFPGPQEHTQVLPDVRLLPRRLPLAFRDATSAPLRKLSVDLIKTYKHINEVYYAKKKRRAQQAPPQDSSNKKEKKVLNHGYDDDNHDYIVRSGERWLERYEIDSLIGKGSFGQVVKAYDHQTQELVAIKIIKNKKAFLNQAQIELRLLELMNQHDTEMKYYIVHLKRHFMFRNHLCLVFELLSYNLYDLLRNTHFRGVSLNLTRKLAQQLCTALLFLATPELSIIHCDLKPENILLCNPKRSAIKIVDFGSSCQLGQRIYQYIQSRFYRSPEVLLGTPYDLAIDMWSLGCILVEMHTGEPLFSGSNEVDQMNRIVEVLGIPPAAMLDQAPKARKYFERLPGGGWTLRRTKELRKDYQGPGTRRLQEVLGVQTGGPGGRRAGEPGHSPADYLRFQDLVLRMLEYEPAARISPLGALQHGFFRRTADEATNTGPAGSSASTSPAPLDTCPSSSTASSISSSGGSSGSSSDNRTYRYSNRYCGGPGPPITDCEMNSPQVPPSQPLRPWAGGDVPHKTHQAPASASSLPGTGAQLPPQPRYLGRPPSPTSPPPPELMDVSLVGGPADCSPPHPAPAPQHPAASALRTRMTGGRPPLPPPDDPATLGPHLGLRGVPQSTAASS

[5] = biological target: Dual specificity tyrosine-phosphorylation-regulated kinase 1B (Homo sapiens) (UniProt Q9Y463); details: at 1 µM
[6] = biological target: T1, Dual specificity tyrosine-phosphorylation-regulated kinase 2 (Homo sapiens) (UniProt Q92630); details: at 0.1 µM
T1 sequence (whole entry): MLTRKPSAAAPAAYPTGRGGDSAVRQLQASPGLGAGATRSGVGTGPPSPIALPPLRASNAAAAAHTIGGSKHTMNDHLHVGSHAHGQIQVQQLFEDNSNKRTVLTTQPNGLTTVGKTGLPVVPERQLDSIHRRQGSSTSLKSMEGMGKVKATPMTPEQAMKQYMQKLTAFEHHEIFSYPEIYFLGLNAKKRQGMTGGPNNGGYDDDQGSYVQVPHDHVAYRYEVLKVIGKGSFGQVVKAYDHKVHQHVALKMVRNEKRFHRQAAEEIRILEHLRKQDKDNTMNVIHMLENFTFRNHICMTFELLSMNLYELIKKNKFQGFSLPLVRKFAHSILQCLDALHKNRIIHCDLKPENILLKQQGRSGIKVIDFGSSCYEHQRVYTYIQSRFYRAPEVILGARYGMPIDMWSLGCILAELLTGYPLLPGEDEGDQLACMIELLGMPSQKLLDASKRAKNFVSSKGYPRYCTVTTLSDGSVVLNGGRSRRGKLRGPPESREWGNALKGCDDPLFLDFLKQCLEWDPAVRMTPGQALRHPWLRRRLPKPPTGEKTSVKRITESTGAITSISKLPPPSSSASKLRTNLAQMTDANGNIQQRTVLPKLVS

[7] = biological target: T1, Dual specificity tyrosine-phosphorylation-regulated kinase 2 (Homo sapiens); details: at 1 µM
[8] = biological target: Glycogen synthase kinase-3 alpha (Homo sapiens) (UniProt P49840); details: at 0.1 µM
Sequence of Glycogen synthase kinase-3 alpha (Homo sapiens) (P49840 2-483 limits assumed): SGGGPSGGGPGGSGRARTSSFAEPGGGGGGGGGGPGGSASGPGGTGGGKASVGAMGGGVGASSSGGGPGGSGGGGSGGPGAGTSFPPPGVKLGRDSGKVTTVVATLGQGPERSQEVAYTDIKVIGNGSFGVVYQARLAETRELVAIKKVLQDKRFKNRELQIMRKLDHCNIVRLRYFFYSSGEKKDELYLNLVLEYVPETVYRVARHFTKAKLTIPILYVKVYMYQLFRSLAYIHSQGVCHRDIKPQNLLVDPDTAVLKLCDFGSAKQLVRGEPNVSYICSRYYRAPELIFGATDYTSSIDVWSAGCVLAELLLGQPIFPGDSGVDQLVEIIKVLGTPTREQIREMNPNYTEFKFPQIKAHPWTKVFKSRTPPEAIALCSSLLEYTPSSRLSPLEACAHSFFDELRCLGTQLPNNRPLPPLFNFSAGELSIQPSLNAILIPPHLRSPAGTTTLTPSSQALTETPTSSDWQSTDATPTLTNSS

[9] = biological target: Glycogen synthase kinase-3 alpha (Homo sapiens) (UniProt P49840); details: at 1 µM
[10] = biological target: Glycogen synthase kinase-3 beta (Homo sapiens) (UniProt P49841); details: at 0.1 µM
Sequence of Glycogen synthase kinase-3 beta (Homo sapiens) (P49841 whole entry, looked up): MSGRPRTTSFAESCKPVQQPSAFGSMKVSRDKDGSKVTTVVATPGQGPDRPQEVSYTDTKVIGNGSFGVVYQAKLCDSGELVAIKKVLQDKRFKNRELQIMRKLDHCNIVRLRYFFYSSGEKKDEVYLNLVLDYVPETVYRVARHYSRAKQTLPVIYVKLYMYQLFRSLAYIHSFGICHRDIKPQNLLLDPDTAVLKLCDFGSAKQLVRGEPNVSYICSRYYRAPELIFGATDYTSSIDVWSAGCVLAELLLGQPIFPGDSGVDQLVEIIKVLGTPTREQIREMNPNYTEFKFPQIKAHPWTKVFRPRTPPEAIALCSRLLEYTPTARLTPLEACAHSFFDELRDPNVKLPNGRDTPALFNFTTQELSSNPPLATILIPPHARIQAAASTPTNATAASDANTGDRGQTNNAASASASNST

[11] = biological target: Glycogen synthase kinase-3 beta (Homo sapiens) (UniProt P49841); details: at 1 µM
[12] = biological target: Homeodomain-interacting protein kinase 1 (Homo sapiens) (UniProt Q86Z02); details: at 0.1 µM
Sequence of Homeodomain-interacting protein kinase 1 (Homo sapiens) (Q86Z02 whole entry, looked up): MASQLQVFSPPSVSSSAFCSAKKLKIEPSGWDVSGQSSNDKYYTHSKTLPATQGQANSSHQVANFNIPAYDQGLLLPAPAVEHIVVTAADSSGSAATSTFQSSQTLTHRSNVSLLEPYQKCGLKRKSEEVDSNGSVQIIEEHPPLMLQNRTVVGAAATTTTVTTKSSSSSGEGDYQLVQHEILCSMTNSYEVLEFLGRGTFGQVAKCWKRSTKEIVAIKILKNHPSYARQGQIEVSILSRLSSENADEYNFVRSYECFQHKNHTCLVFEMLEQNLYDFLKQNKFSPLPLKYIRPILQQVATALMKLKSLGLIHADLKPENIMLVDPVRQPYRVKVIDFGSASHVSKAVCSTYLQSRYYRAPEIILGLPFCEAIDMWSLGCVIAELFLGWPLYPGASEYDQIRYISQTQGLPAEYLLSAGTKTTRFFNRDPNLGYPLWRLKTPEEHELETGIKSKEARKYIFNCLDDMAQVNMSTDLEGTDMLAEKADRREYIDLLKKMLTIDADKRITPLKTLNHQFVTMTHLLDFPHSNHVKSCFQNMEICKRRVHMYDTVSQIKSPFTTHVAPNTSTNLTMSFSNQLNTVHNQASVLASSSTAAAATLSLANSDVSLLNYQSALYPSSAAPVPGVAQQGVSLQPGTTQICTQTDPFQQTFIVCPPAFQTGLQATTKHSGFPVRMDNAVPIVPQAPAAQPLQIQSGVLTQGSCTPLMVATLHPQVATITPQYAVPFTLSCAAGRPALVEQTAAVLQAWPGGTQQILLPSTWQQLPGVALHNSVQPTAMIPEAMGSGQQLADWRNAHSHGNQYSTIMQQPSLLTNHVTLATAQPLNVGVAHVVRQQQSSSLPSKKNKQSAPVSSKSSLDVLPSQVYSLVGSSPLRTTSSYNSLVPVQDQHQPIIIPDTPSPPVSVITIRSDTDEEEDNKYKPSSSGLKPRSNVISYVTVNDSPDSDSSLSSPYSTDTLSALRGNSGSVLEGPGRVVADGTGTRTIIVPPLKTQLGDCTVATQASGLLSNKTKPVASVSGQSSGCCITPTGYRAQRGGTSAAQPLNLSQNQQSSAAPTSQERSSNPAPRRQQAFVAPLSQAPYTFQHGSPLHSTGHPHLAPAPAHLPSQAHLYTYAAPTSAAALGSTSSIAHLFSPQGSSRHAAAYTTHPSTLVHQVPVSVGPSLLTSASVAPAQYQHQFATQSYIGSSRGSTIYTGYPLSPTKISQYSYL

[13] = biological target: Homeodomain-interacting protein kinase 1 (Homo sapiens) (UniProt Q86Z02); details: at 1 µM
[14] = biological target: T2, Homeodomain-interacting protein kinase 4 (Homo sapiens) (UniProt Q8NE63); details: at 0.1 µM
T2 sequence (whole entry): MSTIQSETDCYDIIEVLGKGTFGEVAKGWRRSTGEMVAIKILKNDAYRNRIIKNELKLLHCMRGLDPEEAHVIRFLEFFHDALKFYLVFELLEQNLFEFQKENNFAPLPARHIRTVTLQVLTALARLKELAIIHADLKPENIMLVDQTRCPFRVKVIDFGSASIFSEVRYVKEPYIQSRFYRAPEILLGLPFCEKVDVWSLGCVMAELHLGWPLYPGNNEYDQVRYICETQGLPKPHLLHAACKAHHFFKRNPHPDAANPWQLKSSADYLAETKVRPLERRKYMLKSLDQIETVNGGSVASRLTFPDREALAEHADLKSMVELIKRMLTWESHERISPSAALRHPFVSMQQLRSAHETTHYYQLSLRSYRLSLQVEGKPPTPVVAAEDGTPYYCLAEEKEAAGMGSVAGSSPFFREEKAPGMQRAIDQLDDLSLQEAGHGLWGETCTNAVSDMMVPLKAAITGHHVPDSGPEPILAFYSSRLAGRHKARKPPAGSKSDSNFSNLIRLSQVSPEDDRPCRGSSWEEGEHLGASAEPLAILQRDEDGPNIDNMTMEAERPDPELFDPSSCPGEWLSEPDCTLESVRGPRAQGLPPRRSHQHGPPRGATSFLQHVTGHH

[15] = biological target: T2, Homeodomain-interacting protein kinase 4 (Homo sapiens); details: at 1 µM
[16] = biological target: Mitogen-activated protein kinase 9 (Homo sapiens) (UniProt P45984); details: at 0.1 µM
Sequence of Mitogen-activated protein kinase 9 (Homo sapiens) (P45984 whole entry, looked up): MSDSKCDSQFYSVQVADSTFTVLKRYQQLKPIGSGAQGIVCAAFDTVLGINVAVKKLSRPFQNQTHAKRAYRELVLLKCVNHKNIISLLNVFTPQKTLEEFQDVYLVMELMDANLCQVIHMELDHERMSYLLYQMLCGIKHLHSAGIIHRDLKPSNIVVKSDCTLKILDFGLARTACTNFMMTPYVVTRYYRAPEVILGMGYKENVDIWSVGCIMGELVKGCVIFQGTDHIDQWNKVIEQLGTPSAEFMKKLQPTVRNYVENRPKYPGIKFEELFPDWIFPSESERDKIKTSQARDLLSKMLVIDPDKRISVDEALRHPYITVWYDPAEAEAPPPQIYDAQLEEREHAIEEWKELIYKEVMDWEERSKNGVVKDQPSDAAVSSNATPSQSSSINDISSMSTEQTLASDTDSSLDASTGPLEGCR

[17] = biological target: Mitogen-activated protein kinase 9 (Homo sapiens) (UniProt P45984); details: at 1 µM
[18] = biological target: Mitogen-activated protein kinase 1 (Homo sapiens) (UniProt P28482); details: at 0.1 µM
Sequence of Mitogen-activated protein kinase 1 (Homo sapiens) (P28482 whole entry): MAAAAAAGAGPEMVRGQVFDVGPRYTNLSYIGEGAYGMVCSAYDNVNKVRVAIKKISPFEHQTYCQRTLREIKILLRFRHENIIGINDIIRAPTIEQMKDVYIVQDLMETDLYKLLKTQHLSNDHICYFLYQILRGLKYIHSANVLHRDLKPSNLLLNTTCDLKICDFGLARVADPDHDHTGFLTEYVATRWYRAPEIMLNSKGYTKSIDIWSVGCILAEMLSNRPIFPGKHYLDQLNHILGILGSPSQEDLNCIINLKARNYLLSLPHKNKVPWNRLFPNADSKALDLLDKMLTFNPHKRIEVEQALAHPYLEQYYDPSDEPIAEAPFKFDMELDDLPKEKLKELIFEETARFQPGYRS

[19] = biological target: Mitogen-activated protein kinase 1 (Homo sapiens) (UniProt P28482); details: at 1 µM
[20] = biological target: Mitogen-activated protein kinase 3 (Homo sapiens) (UniProt P27361); details: at 0.1 µM;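 note: each value is a mean inhibition figure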
Sequence of Mitogen-activated protein kinase 3 (Homo sapiens) (P27361 whole entry): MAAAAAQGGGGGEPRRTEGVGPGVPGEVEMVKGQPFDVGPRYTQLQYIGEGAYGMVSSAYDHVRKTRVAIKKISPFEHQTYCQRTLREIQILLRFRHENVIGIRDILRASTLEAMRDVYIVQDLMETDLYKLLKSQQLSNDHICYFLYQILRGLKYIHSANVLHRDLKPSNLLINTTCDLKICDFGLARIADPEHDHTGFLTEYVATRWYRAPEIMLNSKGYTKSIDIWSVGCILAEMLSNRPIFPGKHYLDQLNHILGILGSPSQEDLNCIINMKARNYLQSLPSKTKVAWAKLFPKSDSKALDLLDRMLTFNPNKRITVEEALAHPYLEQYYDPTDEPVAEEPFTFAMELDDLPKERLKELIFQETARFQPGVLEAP

Sequence of Dual specificity protein kinase CLK3 (Homo sapiens) (P49761 whole entry, looked up): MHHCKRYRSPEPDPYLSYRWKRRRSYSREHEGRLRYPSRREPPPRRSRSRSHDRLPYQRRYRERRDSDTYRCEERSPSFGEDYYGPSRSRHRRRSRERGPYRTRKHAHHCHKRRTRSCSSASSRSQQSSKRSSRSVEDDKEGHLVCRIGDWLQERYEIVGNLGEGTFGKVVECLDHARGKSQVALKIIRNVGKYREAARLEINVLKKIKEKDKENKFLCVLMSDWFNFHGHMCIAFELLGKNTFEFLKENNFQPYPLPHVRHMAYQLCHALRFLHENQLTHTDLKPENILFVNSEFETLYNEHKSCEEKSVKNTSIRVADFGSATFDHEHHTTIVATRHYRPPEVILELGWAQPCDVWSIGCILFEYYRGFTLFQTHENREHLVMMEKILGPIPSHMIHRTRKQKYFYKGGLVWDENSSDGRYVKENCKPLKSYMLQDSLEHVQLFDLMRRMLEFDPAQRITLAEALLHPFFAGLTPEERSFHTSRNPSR

| Structure (SMILES) | inhibition [1] [%] | inhibition [2] [%] | inhibition [3] [%] | inhibition [4] [%] | inhibition [5] [%] | inhibition [6] [%] | inhibition [7] [%] | inhibition [8] [%] | inhibition [9] [%] | inhibition [10] [%] | inhibition [11] [%] | inhibition [12] [%] | inhibition [13] [%] | inhibition [14] [%] | inhibition [15] [%] | inhibition [16] [%] | inhibition [17] [%] | inhibition [18] [%] | inhibition [19] [%] | inhibition [20] [%] |
| --- | --- | --- | --- | --- | --- | --- | --- | --- | --- | --- | --- | --- | --- | --- | --- | --- | --- | --- | --- | --- |
| CN(c1ccc(NC(=O)Nc2ccc(OC(F)(F)F)cc2)cc1)c1ccnc(Nc2cccc(S(N)(=O)=O)c2)n1 | 1.99 | 1.32 | 1.5 | -2.14 | -0.44 | 2.23 | 3.14 | 2.09 | 9.4 | 0.92 | 13.6 | 1.06 | 34 | 62.4 | 83.6 | 1.46 | 3.15 | 4.33 | 3.93 | 2.67 |
| O=C1Nc2ccc(-c3cccnc3)cc2C1=Cc1cc(Br)c(O)c(Br)c1 | 38.6 | 21.7 | 63.5 | 9 | 46.7 | 3.53 | 15.5 | 4.28 | 26.1 | 3.87 | 21.4 | 2.42 | 22.4 | 2.35 | 13.8 | 1.52 | 3.04 | 6.12 | 3.37 | 4.06 |
| CN1CCN(C(=O)c2ccc(NC(=O)Nc3ccc(N(C)c4ccnc(Nc5ccc(CS(C)(=O)=O)cc5)n4)cc3)cc2)CC1 | -0.46 | -0.03 | -2.1 | 0.37 | -2.01 | 2.14 | 4.06 | 2.9 | 4.98 | 1.98 | 4.51 | -3.22 | 5.55 | 0.53 | 9.14 | 0.8 | 12.4 | 1.77 | 11.2 | 2.64 |
| Nc1ccc(C#Cc2cncnc2Nc2ccc(OCc3cccc(F)c3)c(Cl)c2)cc1 | 0.7 | 3.22 | 2.99 | 0.49 | 2.12 | 1.74 | 0.41 | 2.01 | 1.4 | 1.95 | 0.21 | -0.22 | 0.93 | 0.09 | 0.28 | 1.88 | 1.2 | 4.25 | 3.67 | 3.61 |
| CN(C)c1cc2c(Nc3ccc4c(cnn4Cc4ccccc4)c3)ncnc2cn1 | 1.41 | 2.17 | 6.83 | 1.02 | 3.5 | 2.42 | 2.63 | 1.84 | 5.95 | 1.16 | 4.25 | -0.5 | 2.06 | 0.72 | 0.89 | 2.84 | 2.39 | 1.31 | 3.41 | 0.27 |
| [O-][S+]1CCN(Cc2ccc(-c3ccc4ncnc(Nc5ccc(OCc6ccccc6)c(Cl)c5)c4c3)o2)CC1 | -0.64 | 1.81 | 2.81 | 0.05 | 0.51 | 1.29 | 0.17 | 1.1 | 1.03 | 0.33 | 1.33 | -1.84 | 0.05 | 0.81 | 2.27 | -0.11 | 2.26 | 3.15 | 4.09 | 1.32 |
| N#Cc1cccc(Nc2nccc(-c3cnn4ncccc34)n2)c1 | 78.4 | 81.7 | 86.4 | 81.3 | 86.5 | 20.3 | 71.5 | 85.3 | 89.5 | 84.1 | 88.1 | 82.9 | 89.3 | 79.9 | 88.1 | 10.4 | 44.3 | 15.6 | 59.4 | 8.27 |
| Cc1ccc(O)cc1Nc1ccnc2ccc(S(C)(=O)=O)cc12 | 3.42 | 4.16 | 12.6 | 0.55 | 2.94 | 3.03 | 4.88 | 2.64 | 1.72 | 1.89 | 3.47 | -0.12 | 1.59 | 2.64 | 8.27 | 4.77 | 5.22 | 5.91 | 5.63 | 5.26 |
| COC(=O)Nc1nc2cc(Oc3ccc(NC(=O)Nc4cccc(Br)c4)cc3)ccc2[nH]1 | 1.74 | 1.12 | 2.3 | 0.23 | 1.17 | 3.11 | 3.59 | 2.27 | 5.24 | 1.01 | 6.86 | -0.71 | 2.41 | 8.37 | 19.5 | 3.12 | 4.83 | 2.82 | 2.49 | 2.94 |
| CN(C)CCCn1c(-c2nonc2N)nc2cnccc21 | 1.96 | 3.5 | 8.9 | 0.77 | 4.52 | 2.75 | 3.79 | 2.45 | 15.1 | 2.77 | 12.3 | 1.03 | -0.49 | 0.39 | 0.4 | 5.36 | 4.57 | 2.21 | 4.9 | 2.32 |
| CS(=O)(=O)CCNCc1nc(-c2ccc3ncnc(Nc4ccc(OCc5cccc(C(F)(F)F)c5)cc4)c3c2)cs1 | -1.22 | -1.28 | -1.8 | 0.58 | 2.3 | 1.36 | 1.03 | 6.47 | 4.93 | 5.25 | 4.85 | -1.73 | 0.09 | -0.35 | 0.46 | 2.97 | 6.45 | 1.69 | 1.79 | 2.89 |
| O=S(=O)(CCOCc1ccc(-c2ccc3ncnc(Nc4ccc(OCc5cccc(F)c5)c(Cl)c4)c3c2)o1)c1ccccc1 | 0.14 | 1.15 | 1.59 | -0.1 | 2.9 | 0.96 | 2.34 | 2.99 | 5.63 | 2.14 | 5.91 | -2.8 | 2.64 | 2.22 | 5.69 | 0.13 | 0.74 | 2.68 | 3.54 | 3.68 |
| CN(C)C(=O)O[C@@H]1CN[C@@H](C#Cc2cc3ncnc(Nc4ccc(OCc5cccc(F)c5)c(Cl)c4)c3s2)C1 | 0.69 | 0.28 | 2.08 | 0.23 | 1.08 | -0.19 | -0.32 | 1.34 | 8.31 | 1.37 | 7.41 | -3.67 | -3.81 | -1.55 | 0.99 | 3.81 | 4.77 | -1.16 | 1.96 | 3.17 |
